Assay results taken from PubChem BioAssay (NCATS).
Inconclusive results are not listed. Activity calls are given as the source filed them. The call rests on the fitted dose curve; in most records, active means well fitted cell-killing curve with a large enough effect; inconclusive means small, poorly fitted or top-dose-only effect, or effect the other way; inactive means flat fitted curve, though single readings scatter.

How the values were obtained:
Test in all cases: Primary qHTS to identify gynecologic anti-cancer compounds using libraries of approved drugs and bioactive compounds (AID 1345084); further: nearly all actives have a fitted effect of over 55% in size
C33A = conditions: Gynecologic cancer cell panel viability, ATPlite luminescence, 48 h; series mostly up to 57.5 µM
In short: (§1)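 Five-concentration response, 48 h; readout is ATP-driven luciferase luminescence.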

CAOV3 = conditions: Gynecologic cancer cell panel viability, ATPlite luminescence, 48 h; series mostly up to 57.5 µM
In short: as §1

CASKI = conditions: Gynecologic cancer cell panel viability, ATPlite luminescence, 48 h; series mostly up to 57.5 µM
In short: as §1

Es-2 = conditions: Gynecologic cancer cell panel viability, ATPlite luminescence, 48 h; series mostly up to 57.5 µM
In short: as §1

HeLa = conditions: Gynecologic cancer cell panel viability, ATPlite luminescence, 48 h; series mostly up to 57.5 µM
In short: as §1

Hek293T = conditions: Gynecologic cancer cell panel viability, ATPlite luminescence, 48 h, control line for the selectivity index; series mostly up to 57.5 µM
In short: as §1

JEG-3 = conditions: Gynecologic cancer cell panel viability, ATPlite luminescence, 48 h; series mostly up to 57.5 µM
In short: as §1

OV90 = conditions: Gynecologic cancer cell panel viability, ATPlite luminescence, 48 h; series mostly up to 57.5 µM
In short: as §1

PA-1 = conditions: Gynecologic cancer cell panel viability, ATPlite luminescence, 48 h; series mostly up to 57.5 µM
In short: as §1

SKOV3 = conditions: Gynecologic cancer cell panel viability, ATPlite luminescence, 48 h; series mostly up to 57.5 µM
In short: as §1

Tov-21-G = conditions: Gynecologic cancer cell panel viability, ATPlite luminescence, 48 h; series mostly up to 57.5 µM
In short: as §1

Tov112D = conditions: Gynecologic cancer cell panel viability, ATPlite luminescence, 48 h; series mostly up to 57.5 µM
In short: as §1
On the % scale 0 is the no-effect control and ±100 the full control effect.

CC1CCC(=O)CC(O)C(O)CC(=O)O1 (configuration not stated)
inactive: Potency (C33A) | Potency (CAOV3) | Potency (CASKI) | Potency (Es-2) | Potency (HeLa) | Potency (Hek293T) | Potency (JEG-3) | Potency (OV90) | Potency (PA-1) | Potency (SKOV3) | Potency (Tov-21-G) | Potency (Tov112D)

C/C=C(\C)C(=O)O[C@@H]1CC2[C@@H](CC=C3C[C@@H](O[C@H]4C[C@H](OC)[C@H](O[C@H]5C[C@H](OC)[C@H](O[C@H]6C[C@H](OC)[C@H](O[C@H]7C[C@@H](OC)[C@H](O[C@@H]8O[C@H](CO)[C@@H](O)[C@H](O)[C@H]8O)[C@@H](C)O7)[C@@H](C)O6)[C@@H](C)O5)[C@@H](C)O4)CC[C@@]32C)[C@@]2(O)CC[C@H](C(C)=O)[C@@]12C (some centres not stated)
inactive: activity change, negative = cytotoxicity (C33A) 1.71% [at 6.55 µM] | activity change, negative = cytotoxicity (CAOV3) -0.474% [at 6.55 µM] | activity change, negative = cytotoxicity (CASKI) -0.911% [at 6.55 µM] | activity change, negative = cytotoxicity (Es-2) -1.08% [at 6.55 µM] | activity change, negative = cytotoxicity (HeLa) -14.4% [at 6.55 µM] | activity change, negative = cytotoxicity (Hek293T) 11.8% [at 6.55 µM] | activity change, negative = cytotoxicity (JEG-3) -0.396% [at 6.55 µM] | activity change, negative = cytotoxicity (OV90) 3.72% [at 6.55 µM] | activity change, negative = cytotoxicity (PA-1) -8.02% [at 6.55 µM] | activity change, negative = cytotoxicity (SKOV3) -0.126% [at 6.55 µM] | activity change, negative = cytotoxicity (Tov-21-G) 2.08% [at 6.55 µM] | activity change, negative = cytotoxicity (Tov112D) -2.78% [at 6.55 µM]

C=C1CC2C3(C)C(OC(C)=O)CC(=O)OC(C)(C)C3C(O)C(OC(C)=O)C2(C)C2C(=O)OC(C)C(=O)C12C (configuration not stated)
inactive: Potency (C33A) | Potency (CAOV3) | Potency (CASKI) | Potency (Es-2) | Potency (HeLa) | Potency (Hek293T) | Potency (JEG-3) | Potency (OV90) | Potency (PA-1) | Potency (SKOV3) | Potency (Tov-21-G) | Potency (Tov112D)

CO[C@H]1C=C2C(CC[C@H](O[C@@H]3O[C@H](CO)[C@@H](O)[C@@H](O)[C@H]3O)C2(C)C)[C@]2(C)CC[C@]3(C)C([C@H](C)C(O)C(C=C(C)C)O[C@@H]4O[C@H](CO)[C@@H](O)[C@@H](O)[C@H]4O)CC[C@@]3(C)C12 (some centres not stated)
inactive: activity change, negative = cytotoxicity (C33A) -3.11% [at 11.6 µM] | activity change, negative = cytotoxicity (CAOV3) 7.91% [at 11.6 µM] | activity change, negative = cytotoxicity (CASKI) -4.92% [at 11.6 µM] | activity change, negative = cytotoxicity (Es-2) 2.74% [at 11.6 µM] | activity change, negative = cytotoxicity (HeLa) 0.609% [at 11.6 µM] | activity change, negative = cytotoxicity (Hek293T) 12.3% [at 11.6 µM] | activity change, negative = cytotoxicity (JEG-3) -6.82% [at 11.6 µM] | activity change, negative = cytotoxicity (OV90) 5.72% [at 11.6 µM] | activity change, negative = cytotoxicity (PA-1) -0.818% [at 11.6 µM] | activity change, negative = cytotoxicity (SKOV3) -12.6% [at 11.6 µM] | activity change, negative = cytotoxicity (Tov-21-G) 4% [at 11.6 µM] | activity change, negative = cytotoxicity (Tov112D) 2.11% [at 11.6 µM]

COC1=Cc2c(nc3n(c2=O)C(C)C(=O)NC3(O)C(C)C)OC=C1 (configuration not stated)
inactive: Potency (C33A) | Potency (CAOV3) | Potency (CASKI) | Potency (Es-2) | Potency (HeLa) | Potency (Hek293T) | Potency (JEG-3) | Potency (OV90) | Potency (PA-1) | Potency (SKOV3) | Potency (Tov-21-G) | Potency (Tov112D)

COC1CC(=O)CCC(C)OC(=O)CC1O (configuration not stated)
inactive: Potency (C33A) | Potency (CAOV3) | Potency (CASKI) | Potency (Es-2) | Potency (HeLa) | Potency (Hek293T) | Potency (JEG-3) | Potency (OV90) | Potency (PA-1) | Potency (SKOV3) | Potency (Tov-21-G) | Potency (Tov112D)

C[C@@H]1C[C@H](O[C@@H]2O[C@H](CO[C@@H]3OC[C@](O)(CO)[C@H]3O)[C@@H](O)[C@H](O)[C@H]2O)CC(C)(C)[C@H]1/C=C/[C@@H](C)O
inactive: Potency (C33A) | Potency (CAOV3) | Potency (CASKI) | Potency (Es-2) | Potency (HeLa) | Potency (Hek293T) | Potency (JEG-3) | Potency (OV90) | Potency (PA-1) | Potency (SKOV3) | Potency (Tov-21-G) | Potency (Tov112D)

COc1cc2c(cc1O)C1(OC)Cc3ccc4c(c3C1N(C)CC2)OCO4 (configuration not stated)
inactive: Potency (C33A) | Potency (CAOV3) | Potency (CASKI) | Potency (Es-2) | Potency (HeLa) | Potency (Hek293T) | Potency (JEG-3) | Potency (OV90) | Potency (PA-1) | Potency (SKOV3) | Potency (Tov-21-G) | Potency (Tov112D)

O=C(COc1ccc(Cl)cc1)NC1CCC(NC(=O)COc2ccc(Cl)cc2)CC1 (configuration not stated)
inactive: Potency (C33A) | Potency (CAOV3) | Potency (CASKI) | Potency (Es-2) | Potency (HeLa) | Potency (Hek293T) | Potency (JEG-3) | Potency (OV90) | Potency (PA-1) | Potency (SKOV3) | Potency (Tov-21-G) | Potency (Tov112D)

CC1CCCC2OC2C(=O)c2c(O)cc(O)cc2CC(=O)O1 (configuration not stated)
inactive: Potency (C33A) | Potency (CAOV3) | Potency (CASKI) | Potency (Es-2) | Potency (HeLa) | Potency (Hek293T) | Potency (JEG-3) | Potency (OV90) | Potency (PA-1) | Potency (SKOV3) | Potency (Tov-21-G) | Potency (Tov112D)

CC1NC(=O)C(Cc2c[nH]c3ccccc23)NC1=O (configuration not stated)
inactive: Potency (C33A) | Potency (CAOV3) | Potency (CASKI) | Potency (Es-2) | Potency (HeLa) | Potency (Hek293T) | Potency (JEG-3) | Potency (OV90) | Potency (PA-1) | Potency (SKOV3) | Potency (Tov-21-G) | Potency (Tov112D)

C=C1CC/C=C(/CO)C(=O)C[C@@H]2[C@@H]1CC2(C)C
inactive: Potency (C33A) | Potency (CAOV3) | Potency (CASKI) | Potency (Es-2) | Potency (HeLa) | Potency (Hek293T) | Potency (JEG-3) | Potency (OV90) | Potency (PA-1) | Potency (SKOV3) | Potency (Tov-21-G) | Potency (Tov112D)

CCOc1ccc(C(Nc2ccccn2)c2ccc3ccc(C)nc3c2O)cc1C (configuration not stated)
inactive: Potency (C33A) | Potency (CAOV3) | Potency (CASKI) | Potency (Es-2) | Potency (HeLa) | Potency (Hek293T) | Potency (JEG-3) | Potency (OV90) | Potency (PA-1) | Potency (SKOV3) | Potency (Tov-21-G) | Potency (Tov112D)

O=C(NN1CCCCC1)c1nn(-c2ccc(Cl)cc2Cl)c(-c2ccc(C#Cc3ccc(C(F)(F)F)cc3)s2)c1CNS(=O)(=O)N1CCCC1
inactive: Potency (C33A) | Potency (CAOV3) | Potency (CASKI) | Potency (Es-2) | Potency (HeLa) | Potency (Hek293T) | Potency (JEG-3) | Potency (OV90) | Potency (PA-1) | Potency (SKOV3) | Potency (Tov-21-G) | Potency (Tov112D)

CC(C)[C@@H](C)/C=C/[C@@H](C)[C@H]1CC[C@H]2C3=CC=C4C[C@@H](O)CC[C@]4(C)[C@H]3CC[C@]12C
inactive: Potency (C33A) | Potency (CAOV3) | Potency (CASKI) | Potency (Es-2) | Potency (HeLa) | Potency (Hek293T) | Potency (JEG-3) | Potency (OV90) | Potency (PA-1) | Potency (SKOV3) | Potency (Tov-21-G) | Potency (Tov112D)

C[C@@H]1C(=O)O[C@H]2CC34[C@H]5C[C@@H](C(C)(C)C)C36[C@@H](OC(=O)[C@@H]6O)O[C@@]4(C(=O)O5)[C@]21O (some centres not stated)
inactive: Potency (C33A) | Potency (CAOV3) | Potency (CASKI) | Potency (Es-2) | Potency (HeLa) | Potency (Hek293T) | Potency (JEG-3) | Potency (OV90) | Potency (PA-1) | Potency (SKOV3) | Potency (Tov-21-G) | Potency (Tov112D)
